These results are taken from PubChem BioAssay AID908 (National Center for Advancing Translational Sciences (NCATS), 2007).

Some of the results follow. Entries that show only a call come without a potency. Inconclusive results are not listed. Calls of active or inactive are those of the source. Calls come from the whole dose curve; as a rule, active = well fitted inhibition curve with a large enough effect in the main read-out, with a control signal flat; inconclusive = small, poorly fitted or top-dose-only effect, or a change in a side signal; inactive = no such curve, though single readings can be large or run the other way.

Chain of Caspase-7 (Homo sapiens) (P55210 24-198 limits assumed): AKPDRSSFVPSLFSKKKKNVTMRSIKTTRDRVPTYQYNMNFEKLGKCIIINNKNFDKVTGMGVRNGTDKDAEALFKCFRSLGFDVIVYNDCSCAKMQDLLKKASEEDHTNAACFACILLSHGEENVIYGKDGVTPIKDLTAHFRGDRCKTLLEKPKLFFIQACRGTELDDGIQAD
Chain of Caspase-7 (Homo sapiens) (P55210 207-303 limits assumed): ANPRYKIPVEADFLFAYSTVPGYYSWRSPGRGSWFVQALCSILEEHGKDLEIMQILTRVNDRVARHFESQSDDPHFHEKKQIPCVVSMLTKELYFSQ

This assay addresses Caspase-7 (Homo sapiens) (UniProt P55210). The assay can be described thus: Concentration-Response Counterscreen for Redox Active Inhibitors of Caspase-7: Cysteine. Conditions: caspase-7 enzyme with cysteine, fluorogenic substrate; series mostly up to 57.5 µM. The text has this:
NIH Molecular Libraries Screening Centers Network [MLSCN]
NIH Chemical Genomics Center [NCGC]
PI Name: Dr. James Wells,
Dr. Enrique Perez-Paya, Dr.Janice Williams, Dr. Dennis Wolan, a person
The caspases (Cysteine Aspartyl Protease) comprise a related family of 14 dimeric proteases that are critical mediators of apoptosis (programmed cell death) and inflammation. The caspases represent an important class of drug targets for stroke, ischemia, cancer and inflammatory diseases. […] One goal of this project was to identify compounds that act as allosteric inhibitors via stabilizing the procaspase form of the enzyme. […]
The biochemical assay was configured using purified caspase 7 at a high enzyme concentration to promote formation of the homodimers and thus facilitate the identification of allosteric inhibitors. […] After initiation of the assay with substrate the plates were rapidly read using an automated robotic system (Kalypsys, Inc.) to maintain consistent timing. […] Product formation was also measured after 1 hour. […]
Caspase 7 was prepared in buffer (50 mM HEPES pH 7.5, 50 mM KCl, 200 mM NaCl, 10 mM Cys (Aldrich cat# 861677), 0.1% CHAPS) at a concentration of 66.6 nM and 3 uL was dispensed to all wells using black solid Kalypsys 1536-well plates. […] The plates were then exposed using 405 nm excitation/520 nm emission filters for 4 sec and read at 20 sec intervals for 3 min. […]
Turning to `CCN1C(=O)/C(=C2/Sc3ccccc3N2CCCS(=O)(=O)O)SC1=S`, the Potency entry is “inactive”.

As to `N#CC1=C(N)Oc2cc(O)ccc2C1C1CCCCC1` (configuration not stated), the Potency was 25.1 µM (active).
